Results reported in PubChem BioAssay (EPA / NIEHS).
Records with an inconclusive call do not appear. Calls of active or inactive are those of the source. Rule for the calls, unless noted: active = hit-call score of the fitted dose curve at least 0.9, where 1 is the maximum; inactive = score below 0.9.

Experiments:
[1] = CCTE_Harrill_HTTr_Viability_MCF7: CCTE's 6-hour Cell Viability Assessment for the High-Throughput Transcriptomics (HTTr) Platform, in MCF-7 cells cultured in DMEM + 10% fetal bovine serum, Harrill Lab (AID 2284010)
Method in brief: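 Read-out is propidium iodide gain of signal by high-content imaging, reflecting membrane integrity loss. Measurements are taken 6 h after dosing, eight concentrations per chemical, with DMSO serving as baseline for bidirectional curve fitting.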

[2] = CCTE_Harrill_HTTr_Apoptosis_MCF7: CCTE's 6-hour Apoptosis Assessment for the High-Throughput Transcriptomics (HTTr) Platform, in MCF-7 cells cultured in DMEM + 10% fetal bovine serum, Harrill Lab (AID 2284011)
Method in brief: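 Apoptosis in MCF-7 cells grown in DMEM with 10% fetal bovine serum was scored after a six hour exposure by high content imaging of caspase-3/7 activation (CellEvent Caspase 3/7 Green), with DMSO serving as negative control and baseline.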

[3] = CCTE_Harrill_HTTr_CellCount_MCF7: CCTE's Cell Proliferation Assessment for the High-Throughput Transcriptomics (HTTr) Platform, Harrill Lab (AID 2284012; active = hit-call score of the fitted dose curve at least 0.9, where 1 is the maximum;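 note: cells exposed to compound for six hours; intended direction is loss of nuclei count meaning fewer cells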)
Method in brief: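 Cell count served as viability reporter: loss of Hoechst-stained nuclei, counted by high content imaging, marks decreased growth or survival. Exposure was 6 h in MCF-7 cells across eight concentrations, with DMSO as baseline.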

[4] = CCTE_Deisenroth_AIME_96WELL_CTox_Active: Cytotoxicity Assessment (CTOX) in CCTE's 96-well Estrogen Receptor Transactivation Assay with AIME metabolic competence (metabolism positive), Deisenroth Lab (AID 2284028; active = hit-call score of the fitted dose curve at least 0.9, where 1 is the maximum)
Method in brief: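 Cytotoxicity in VM7Luc4E2 breast cells after 24 h exposure to medium from a 2 h metabolic pre-incubation with induced rat hepatic S9 in alginate microspheres; fluorescent live-cell protease readout, 10-point series 0.002–200 uM, n=4.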

[5] = CCTE_Deisenroth_AIME_96WELL_CTox_Inactive: Cytotoxicity Assessment (CTOX) in CCTE's 96-well Estrogen Receptor Transactivation Assay without AIME metabolic competence (metabolism negative), Deisenroth Lab (AID 2284029; active = hit-call score of the fitted dose curve at least 0.9, where 1 is the maximum)
Method in brief: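 Metabolism-negative mode: alginate-water lids without rat S9, 2 h pre-incubation of 10-point series (0.002 - 200 uM). Conditioned medium on VM7Luc4E2 cells 24 h; loss of fluorescent live-cell protease signal marks cytotoxicity.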

| SMILES | outcome [1] | outcome [2] | outcome [3] | outcome [4] | outcome [5] |
| --- | --- | --- | --- | --- | --- |
| ClC=C(Cl)CCl | inactive | inactive | inactive | – | – |
| CCC(C)(C)c1cc(-n2nc3ccccc3n2)c(O)c(C(C)(C)CC)c1 | – | – | – | inactive | inactive |
| O=C(O)CCCOC(=O)c1ccccc1C(=O)O | – | inactive | inactive | – | – |
| CNC(=O)Oc1cccc(C(C)C)c1 | inactive | inactive | inactive | – | – |
| Cc1cc(N)ccc1N | inactive | inactive | inactive | – | – |
